This passage reports Potency results from PubChem BioAssay AID493201 (National Center for Advancing Translational Sciences (NCATS), 2011).

Results filed as inconclusive are left out. A call without a number means that no potency is given here. The source made the active and inactive calls. The call rests on the fitted dose curve; in most records, active means well fitted activation curve with a large enough effect; inconclusive means small, poorly fitted or top-dose-only effect; inactive means no such curve, though single readings can be large or run the other way.
Potency means the concentration at half of the fitted maximal effect.

The nature of this assay: qHTS Assay for Identifying a Potential Treatment of Ataxia-Telangiectasia: Secondary assay (no NCS) hit validation.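 Further: phosphorylated KAP1 signal as a proxy for ATM-like kinase activity.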 The note with it: A-T patient fibroblasts, AlphaLISA, no DNA damage added, 90 min; series mostly up to 76.9 µM. The procedure, abridged: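 Without NCS-induced DNA breaks, ATM-like activity scored as phospho-KAP1 AlphaLISA signal (pKAP1/total KAP1 bead pair) in ATM-null F2112 fibroblasts; compound series up to 76.7 uM final, 37C incubation, lysates read on AlphaScreen protocol.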
Background: Quantitative high-throughput screening tests each substance at several concentrations.
Consider `CCn1c2ccccc2c2c3ncc4cccn4c3ccc21`, for which the Potency was 36.8 µM (active).

Regarding `COc1ccc(NC(=O)C2CC2)cc1OC1CCCC1`, the Potency entry was “inactive”.

For `CCC(C)NC(=O)c1cn(CCOC)c(=O)c2c1c1ccccc1n2C` (centres undefined), the Potency entry is “inactive”. In the case of `CCOC(=O)C1=C(C)N(c2ccc(OC)cc2)C(=O)/C1=C\c1ccc(O)c(OCC)c1` it was “inactive”.

Regarding `O=C(CSc1nnc(CNC(=O)c2ccccc2)o1)NCCc1ccccc1`, the Potency entry is “inactive”. For the compound `O=C(CN1C(=O)c2cccc([N+](=O)[O-])c2C1=O)NCc1ccccc1`, the Potency result is “inactive”.

For `Cc1ccc(C2(C)NC(=O)N(CC(=O)Nc3ccccc3N3CCCC3)C2=O)cc1` (centres undefined), the Potency entry is “inactive”. To `Cc1cc(C)c2c(Cn3ccnc3)cc(=O)oc2c1` belongs “inactive”; to `COc1ccc(C(CNC(=O)C(Cc2ccccc2)NC(N)=O)N(C)C)cc1` (centres undefined), “inactive”. In the case of `CCC(C)N1C(=S)SC(C)(C)C1N(O)C(=O)NC1CCCCC1` (centres undefined) it was “inactive”; in that of `COc1ccc(C2/C=C\CN(S(=O)(=O)c3ccc4ccccc4c3)CC(=O)N2Cc2ccc(F)cc2)cc1` (centres undefined), 41.2 µM (active). To `CCOc1cccc(C(=O)Nc2ccccc2N2CCN(C(=O)C(C)C)CC2)c1` belongs “inactive”; to `CC(=O)Nc1ccc(S(=O)(=O)NCC2(N3CCOCC3)CCCCC2)cc1`, “inactive”; to `CCOC(=O)c1c(CSc2ccsc2)n(C)c2cc(Br)c(O)c(CN(C)C)c12`, 26 µM (active). Regarding `O=C(CNCc1cccs1)Nc1ccc(OC(F)(F)F)cc1`, the Potency result is “inactive”. As for `CCCN1C2CCCC1CC(NC(=S)Nc1cccc(C)c1C)C2` (centres undefined), the Potency result was “inactive”. In the case of `S=c1[nH]nc(C2CCCCC2)n1/N=C/c1ccc(Br)cc1` it was “inactive”; in that of `O=[N+]([O-])c1ccc(F)cc1F`, 32.8 µM (active); in that of `Cc1ccc(C(=O)c2c(C)oc3c2C(=O)C(=O)c2ccccc2-3)cc1`, “inactive”.

For the compound `CN(Cc1ccccc1)C(=O)c1cccc(N2C(=O)C3CC=CCC3C2=O)c1` (centres undefined), the Potency result was “inactive”. To `CCc1oc(C(=O)OC)cc1CSC(=N)N` belongs “inactive”; to `CNC(=O)c1ccc(-c2cc3onc(-c4ccccc4)c3c(=O)n2C)cc1`, 18.4 µM (active). For `CC(C)(C=O)C1=CC(=O)c2ccccc2C1=O`, the Potency is 51.9 µM (active). As for `Cc1ccc(OC(=O)c2cc(C)nn2C(C)(C)C)cc1`, the Potency result was “inactive”. In the case of `CC(C)CNS(=O)(=O)c1cc(C(=O)O)c(Cl)cc1Cl`, the Potency result was “inactive”. On to `COc1ccccc1S(=O)(=O)Nc1ccc(-c2nnc3n2CCCCC3)cc1`, for which the Potency result was “inactive”. In the case of `CCn1c(SCc2cccc(F)c2)nnc1-c1ccncc1` it was “inactive”. Regarding `Cc1ccccc1S(=O)(=O)Oc1ccc2ccc(O)cc2c1`, the Potency result is “inactive”.

For the compound `CCOc1ccc(C(=O)NC(=S)Nc2cccnc2)cc1[N+](=O)[O-]`, the Potency result is “inactive”. To `CN(C)c1ccc2nc3ccc(=[N+](C)C)cc-3sc2c1` belongs 14.6 µM (active); to `CC(C)CC(=O)Nc1c2c(nn1-c1cccc(Cl)c1)CS(=O)C2` (centres undefined), 58.2 µM (active); to `O=C(NCc1ccccc1)c1cccnc1Sc1ccccc1`, “inactive”. In the case of `NC(=O)C1CCN(Cc2nc3cc(C(F)(F)F)ccc3c(=O)[nH]2)CC1` it was “inactive”; in that of `CN(C)c1cc(Nc2ccc(O)cc2)c([N+](=O)[O-])c2nonc12`, “inactive”.
